Here are results for seven molecules from PubChem BioAssay (Tox21).

SMILES strings stand for the structures. A number with no mark means an inactive call. Inconclusive results are not listed. The source made the active and inactive calls. Unless noted, calls follow the shape of the dose curve; as a rule, active = well fitted curve in the direction sought with a large enough effect in the repeat runs; inconclusive = weak or mixed curves; inactive = no such curve, though single readings can be large; an effect the other way counts as inactive or inconclusive.

Experiment [1] in a line: qHTS assay to identify small molecule agonists of the hypoxia (HIF-1) signaling pathway - cell viability counter screen (AID 1224844; calls by dose curve; also: nearly all actives have a fitted effect of over 50% in size). The gist of the method: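 In this counter screen, HRE-bla ME-180 cell viability after 17 hrs of compound exposure at 37C was read by CellTiter-Glo luminescence, multiplexed with the beta-lactamase reporter measurement.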
Experiment [2] can be described thus: qHTS assay to identify small molecule agonists of H2AX (AID 1224845; active = well fitted activation curve with a large enough effect in the signal ratio in the repeat runs, not every such curve was filed as active; the % refers to the signal ratio). The gist of the method:
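Phospho-H2AX Ser139 measured by HTRF (ex 320 nm; em 665 and 620 nm) after 24 hr antibody incubation. Compounds, 15 concentrations, 0.76% DMSO, were applied to CHO-K1 cells for 3hr at 37C before lysis.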

Experiment [3] in a line: qHTS assay to identify small molecule agonists of the hypoxia (HIF-1) signaling pathway (AID 1224846; active = well fitted activation curve with a large enough effect in the signal ratio in the repeat runs, not every such curve was filed as active; the % refers to the signal ratio). In outline: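 ME-180 HRE-bla reporter cells; compounds in DMSO, 17 h at 37C; read-out beta-lactamase via CCF4-AM FRET.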
(In qHTS, concentration-response curves come from the screen itself.)

A short description of experiment [4]: qHTS assay to identify small molecule agonists of H2AX - cell viability counter screen (AID 1224847; calls by dose curve; also: top concentration of the series differs between compounds; nearly all actives have a fitted effect of over 30% in size). The gist of the method: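 Wild-type CHO-K1 cells (10% FBS medium) were plated overnight at 37C, exposed to compounds at 15 concentrations for 3 hr at 37C (0.76% DMSO final), and viability was read as CellTiter-Glo luminescence after 30 min at room temperature.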

Experiment [5] in a line: qHTS assay to identify small molecule agonists of the estrogen related receptor (ERR) signaling pathway from Tox21 library (AID 1224849; calls by dose curve; also: nearly all actives have a fitted effect of over 15% in size). The conditions noted are these: ERR reporter cell line, ONE-Glo luciferase, 18 h; at 92.4 µM (top of the series) unless noted. The gist of the method: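 Luciferase activity in ERR pathway reporter cells served as the agonist readout; exposure lasted 18 h at 37 C, with ONE-Glo detection after 30 min at room temperature.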

Experiment [6] is described as follows: qHTS RealTime-Glo MT Cell Viability Assay in HepG2 cells - 24 hour (AID 1224867). Also: nearly all actives have a fitted effect of over 50% in size. The gist of the method: (§1)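 Cell number in HepG2 cultures estimated from NanoLuc luminescence generated by metabolic reduction of a prosubstrate by living cells. The homogeneous, nonlytic format allowed repeated reads at 0, 8, 16, 24, 32 and 40 h of compound exposure.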
Experiment [7] in a line: qHTS RealTime-Glo MT Cell Viability Assay in HEK293 cells - 32 hour (AID 1224868). Also: nearly all actives have a fitted effect of over 50% in size. Also: potency is read from the fitted curve at half-maximal effect. In outline:
(§2)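 Homogeneous bioluminescent viability format in HEK293 cells (600 cells/well). Following 5 h at 37 C/5% CO2, 23 nL compound was pintooled; the signal was measured repeatedly during 40 h incubation.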

Experiment [8] can be described thus: A CellTox Green Cytotoxicity Assay to monitor cytotoxicity in HEK293 cells - 0 hour (AID 1224869). Also: nearly all actives have a fitted effect of over 50% in size. In outline: (§3)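 Real-time, in one plate: 600 HEK293 cells/well with dead-cell DNA dye, pinned compound after 5 h, 37 C incubation over 40 h; viable cells give no appreciable fluorescence.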
Experiment [9] is described as follows: qHTS RealTime-Glo MT Cell Viability Assay in HepG2 cells - 40 hour (AID 1224870). Also: nearly all actives have a fitted effect of over 50% in size. In outline:
(§4)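 Real-time viability: cells seeded at 600 per well together with NanoLuc and cell-permeant prosubstrate, compounds added after 5 h incubation. Luminescence tracked at 0, 8, 16, 24, 32 and 40 h of exposure.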

Experiment [10] is described as follows: A CellTox Green Cytotoxicity Assay to monitor cytotoxicity in HEK293 cells - 40 hour (AID 1224871). Also: nearly all actives have a fitted effect of over 45% in size. The gist of the method:
as §3

Experiment [11] in a line: qHTS RealTime-Glo MT Cell Viability Assay in HEK293 cells - 16 hour (AID 1224872). In outline:
as §2

A short description of experiment [12]: qHTS RealTime-Glo MT Cell Viability Assay in HEK293 cells - 40 hour (AID 1224874). Also: nearly all actives have a fitted effect of over 50% in size. Also: potency is read from the fitted curve at half-maximal effect. The conditions noted are these: RealTime-Glo luminescence; max response: active compounds read low. The gist of the method:
(§5)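 Kinetic, non-lysing viability readout. Seed HEK293 (600/well) with reagent, incubate 5 h at 37 C/5% CO2, pin 23 nL compound in DMSO, incubate at 37 C, read luminescence at 0, 8, 16, 24, 32, 40 h.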

Experiment [13] in a line: A CellTox Green Cytotoxicity Assay to monitor cytotoxicity in HEK293 cells - 24 hour (AID 1224875). Also: nearly all actives have a fitted effect of over 45% in size. The gist of the method:
as §3

Experiment [14] can be described thus: A CellTox Green Cytotoxicity Assay to monitor cytotoxicity in HepG2 cells - 16 hour (AID 1224876). Also: nearly all actives have a fitted effect of over 45% in size. The gist of the method: (§6)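 Cytotoxicity was tracked as dead-cell DNA fluorescence in HepG2 cells treated with test compounds at 37 C; each time-point value comes from one kinetic series spanning 0, 8, 16, 24, 32 and 40 h.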
A short description of experiment [15]: qHTS RealTime-Glo MT Cell Viability Assay in HepG2 cells - 32 hour (AID 1224877). Also: nearly all actives have a fitted effect of over 55% in size. In outline:
as §1

Experiment [16] is described as follows: qHTS assay to identify small molecule antagonists of the estrogen related receptor (ERR) signaling pathway from Tox21 library (AID 1224848). Also: nearly all actives have a fitted effect of over 50% in size. The gist of the method: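 ERR cell line, 2,000 cells/well. 6 h settle, then compound (DMSO) added; 18 h at 37 C; ONE-Glo luminescence after 30 min RT.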
Experiment [17] can be described thus: qHTS RealTime-Glo MT Cell Viability Assay in HepG2 cells - 8 hour (AID 1224873). Also: nearly all actives have a fitted effect of over 55% in size. In outline:
as §4

Experiment [18] is described as follows: A CellTox Green Cytotoxicity Assay to monitor cytotoxicity in HepG2 cells - 24 hour (AID 1224878). Also: nearly all actives have a fitted effect of over 45% in size. In outline: as §6
Experiment [19] is described as follows: A CellTox Green Cytotoxicity Assay to monitor cytotoxicity in HepG2 cells - 40 hour (AID 1224879). Also: nearly all actives have a fitted effect of over 40% in size. Also: potency is read from the fitted curve at half-maximal effect. The gist of the method:
as §6

Experiment [20] can be described thus: qHTS RealTime-Glo MT Cell Viability Assay in HEK293 cells - 0 hour (AID 1224880). In outline:
as §5
% is scaled to controls: 0 for no effect and ±100 for the full control effect.

On to `CCCC[C@H]1CN(CC2CCOCC2)C(=O)OC12CCN(C1(C)CCN(C(=O)c3c(C)ncnc3C)CC1)CC2`, for which the Potency result in experiment [1], in experiment [2], in [4], in experiment [6], in experiment [7] and in [8] was “inactive” each time. In addition, the Potency result in experiment [9], in experiment [10], in [11], in [13], in experiment [14] and in experiment [15] was “inactive” each time. Besides, the molecule was called inactive in experiment [3]. In addition, the activity change, positive = activation in experiment [5] was -0.219%. For the same molecule, the max response in experiment [12] is 0.654%.

`C#CCOC(=O)[C@@H](C)Oc1ccc(Oc2ncc(Cl)cc2F)cc1`: the Potency entry in [1], in experiment [2], in experiment [4], in experiment [16], in [6] and in experiment [7] was “inactive” throughout. Also, the Potency result in experiment [8], in experiment [10], in [11], in experiment [17], in experiment [13] and in experiment [14] was “inactive” each time. Further, the Potency result in experiment [15], in experiment [18], in experiment [19] and in experiment [20] was “inactive” in each case. Moreover, the molecule was called inactive in [3]. Besides, the activity change, positive = activation in [5] is -13.6%. For the same molecule, the max response in experiment [12] is -16.3%.

Take `CN1CCN(C2=Nc3ccccc3Sc3ccc(Cl)cc32)CC1`: the Potency entry in experiment [1], in experiment [2], in [4], in experiment [6], in [7] and in experiment [8] was “inactive” each time. In addition, the Potency result in [9], in experiment [10], in [11], in experiment [17], in [13] and in [14] was “inactive” throughout. Further, the Potency result in experiment [15], in experiment [18], in experiment [19] and in experiment [20] was “inactive” throughout. Moreover, the molecule was called inactive in [3]. In addition, the activity change, positive = activation in experiment [5] is 1.89% [at 42.5 µM]. Moreover, in [12], the max response is -9.09%.

For `O=c1[nH]cnc2ccccc12`, the Potency entry in experiment [1], in experiment [2], in [4], in experiment [6], in experiment [7] and in experiment [8] was “inactive” in each case. The Potency entry in [9], in experiment [10], in [11], in [17], in experiment [13] and in [14] was “inactive” each time. In addition, the Potency result in experiment [15], in experiment [18], in experiment [19] and in [20] was “inactive” each time. In experiment [3], the molecule was called inactive. Moreover, the max response in experiment [12] is -7.9%.

As to `CC(=O)OC/C=C/c1ccccc1`, the Potency result in experiment [1], in experiment [2], in experiment [4], in [16], in [6] and in experiment [7] was “inactive” in each case. Further, the Potency entry in experiment [8], in experiment [9], in [10], in experiment [11], in [17] and in experiment [13] was “inactive” in each case. Further, the Potency entry in [14], in experiment [15], in experiment [18], in experiment [19] and in experiment [20] was “inactive” each time. Moreover, the molecule was called inactive in experiment [3]. Moreover, in experiment [5], the activity change, positive = activation is 0.279%. Moreover, the max response in experiment [12] was 5.43%.

For `CCC(=O)OC(C)(C)C1CC=C(C)CC1` (stereo not drawn), the Potency entry in [1], in experiment [2], in [4], in [6], in experiment [8] and in [9] was “inactive” in each case. The Potency entry in experiment [10], in experiment [11], in [17], in [13], in experiment [15] and in [18] was “inactive” in each case. In addition, the Potency entry in experiment [19] and in [20] was “inactive” in each case. Moreover, the result in [3] was inactive. For the same molecule, the activity change, positive = activation in [5] is -6.48%. Also, the max response in [12] was -0.19%.

As for `c1ccc(OCc2ccc(CCCN3CCOCC3)cc2)cc1`, the Potency result in experiment [1], in experiment [2], in [4], in experiment [6], in [8] and in experiment [9] was “inactive” each time. Moreover, the Potency entry in experiment [10], in experiment [17], in [13] and in [15] was “inactive” throughout. For the same molecule, the outcome in experiment [3] was inactive. In addition, the activity change, positive = activation in experiment [5] was -24.5% [at 42.5 µM]. Besides, the values for the Potency in [7], in experiment [12] and in experiment [19] were 19 µM (active), 21.3 µM (active) and 21.3 µM (active), respectively.
